Screening data deposited in PubChem by several laboratories.
A selection: hits, their analogues and other compounds. The true share with any hit is near 3.9%.
HIF act: HIF pathway transcriptional activation. hit rate 0.32% among 300,000. U2OS HRE-luciferase reporter, luminescence; normalized: DMSO 0%, desferrioxamine 100%. activation, % at 7.5 µM (by protocol);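 active means mean activation of at least 10% of the iron chelator positive control signal, with at least half of replicates also reaching 10%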
AHR activator: activators of human aryl hydrocarbon receptor; P35869; AHR-responsive luciferase reporter cells, luminescence; hit rate 2.5% among 320,000; AID 2796; activation, % at 5 µM; in the data active means activation above about 47%
Target sequence (P35869 whole entry, looked up): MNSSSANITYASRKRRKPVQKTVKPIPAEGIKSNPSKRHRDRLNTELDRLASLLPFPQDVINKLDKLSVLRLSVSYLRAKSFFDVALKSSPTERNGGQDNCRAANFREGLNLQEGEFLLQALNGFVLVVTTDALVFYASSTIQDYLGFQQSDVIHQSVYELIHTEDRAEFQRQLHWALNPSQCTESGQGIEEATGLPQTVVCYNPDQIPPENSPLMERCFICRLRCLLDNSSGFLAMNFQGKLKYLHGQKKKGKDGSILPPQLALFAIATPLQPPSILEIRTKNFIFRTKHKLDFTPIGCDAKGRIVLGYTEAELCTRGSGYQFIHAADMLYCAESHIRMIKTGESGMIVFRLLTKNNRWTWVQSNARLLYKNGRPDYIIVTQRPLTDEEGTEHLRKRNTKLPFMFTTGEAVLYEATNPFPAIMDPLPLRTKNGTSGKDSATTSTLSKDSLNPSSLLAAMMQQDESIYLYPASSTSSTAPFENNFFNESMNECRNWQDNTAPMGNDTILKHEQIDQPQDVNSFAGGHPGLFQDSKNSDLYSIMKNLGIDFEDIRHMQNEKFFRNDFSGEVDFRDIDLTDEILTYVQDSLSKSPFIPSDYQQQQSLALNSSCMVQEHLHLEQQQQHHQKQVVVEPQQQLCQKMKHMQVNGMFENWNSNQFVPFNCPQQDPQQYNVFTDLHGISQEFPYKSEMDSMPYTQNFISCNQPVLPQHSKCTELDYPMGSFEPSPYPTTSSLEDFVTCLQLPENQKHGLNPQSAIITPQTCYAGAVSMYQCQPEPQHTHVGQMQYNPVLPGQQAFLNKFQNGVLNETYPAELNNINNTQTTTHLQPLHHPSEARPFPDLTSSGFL
CR mimetic SO: caloric restriction mimetics inhibiting age-related superoxide in yeast. S. cerevisiae aged cells, superoxide DHE fluorescence; active compounds read low. superoxide response (% of plate mean), % at 10 µM. hit rate 0.18% among 330,000. AID 2690;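 active means superoxide response under a set limit, about three screen SD below normal, cut at about 65% in these data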;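 further: yeast aged for seven days with compound at 30 °C before DHE staining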
PLCb3 inh: PLC-beta3 (human) inhibition, primary screen. Q01970. Purified PLC-beta3, fluorogenic substrate, fluorescence. hit rate 0.18% among 370,000. inhibition, % at 12.2 µM; in the data active means inhibition above about 11%
HGIII-sPLA2 inh: Blocks human group III sPLA2 activity; QFRET BODIPY PC-A2 liposome hydrolysis, fluorescence; AID 743126; hit rate 0.56% among 370,000; inhibition, % at 12.2 µM; Q9NZ20;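 active means inhibition above mean plus 3 SD of compounds lying within the high and low control bounds, cut at about 19% in these data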
PLCg1 inh: inhibitors of human phospholipase C gamma1. P19174. purified PLC-gamma1, fluorogenic substrate, fluorescence. inhibition, % at 12.2 µM. hit rate 0.84% among 370,000; in the data active means inhibition above about 9.5%
A number is an active result.

How did COc1ccc(CN2CCN(Cc3cccc(Oc4ccccc4)c3)CC2)c(OC)c1OC do in these assays?
HIF act: inactive; AHR activator: inactive; CR mimetic SO: inactive; PLCb3 inh: inactive; HGIII-sPLA2 inh: inactive; PLCg1 inh: inactive

How did CCCCCNC(=O)c1cccc(S(=O)(=O)N2CC3(C)CC2CC(C)(C)C3)c1 (configuration not stated) do in these assays?
HIF act: inactive; AHR activator: inactive; CR mimetic SO: inactive; PLCb3 inh: inactive; HGIII-sPLA2 inh: inactive; PLCg1 inh: inactive

How did O=C(CCC(=O)N(CC(=O)NC1CCCCC1)c1ccc(F)cc1)Nc1ccccn1 do in these assays?
HIF act: inactive; AHR activator: inactive; CR mimetic SO: inactive; PLCb3 inh: inactive; HGIII-sPLA2 inh: inactive; PLCg1 inh: inactive

How did CCOC(=O)Nc1ccc(OC(=O)Oc2ccc(NC(=O)OCC)cc2)cc1 do in these assays?
PLCb3 inh: inactive; HGIII-sPLA2 inh: inactive; PLCg1 inh: inactive

How did O=[N+]([O-])c1cccc(/C(=N/N=C/c2ccccc2Br)C23CN4CN(CN(C4)C2)C3)c1 do in these assays?
HIF act: inactive; AHR activator: 67; CR mimetic SO: inactive; PLCb3 inh: inactive; HGIII-sPLA2 inh: inactive; PLCg1 inh: inactive

What do the screens show for `COCCn1c(SCC(=O)Nc2ccccc2F)nc2c([nH]c3ccccc32)c1=O`?
HIF act: inactive; AHR activator: 61.0; CR mimetic SO: inactive; PLCb3 inh: inactive; HGIII-sPLA2 inh: inactive; PLCg1 inh: inactive

How did CN(CC(=O)Nc1ccc(Cl)cc1)C(=O)Cc1c(F)cccc1Cl do in these assays?
HIF act: inactive; AHR activator: inactive; CR mimetic SO: inactive; PLCb3 inh: inactive; HGIII-sPLA2 inh: inactive; PLCg1 inh: inactive

What do the screens show for `CC(OC(=O)c1cccnc1SCc1cc(=O)n2ccccc2n1)c1ccccn1` (configuration not stated)?
HIF act: inactive; AHR activator: 73.0; CR mimetic SO: inactive; PLCb3 inh: inactive; HGIII-sPLA2 inh: inactive; PLCg1 inh: inactive

How did O=c1cccc2n1Cc1cc3ccccc3nc1-2 do in these assays?
HIF act: inactive; AHR activator: 58.0; CR mimetic SO: inactive; PLCb3 inh: inactive; HGIII-sPLA2 inh: inactive; PLCg1 inh: inactive

Results for COC(=O)c1cc(-c2ccc(Cl)s2)c(=O)n2c1CCC2 ?
PLCb3 inh: inactive; HGIII-sPLA2 inh: inactive; PLCg1 inh: inactive

Results for COC(=O)C(C[N+](=O)[O-])C1=C(O)CC(C)(C)CC1=O (configuration not stated) ?
PLCb3 inh: inactive; HGIII-sPLA2 inh: inactive; PLCg1 inh: inactive

Results for COc1ccccc1NC(=O)CSc1c2c(nc3ccccc13)CCC2 ?
HIF act: inactive; AHR activator: 47.0; CR mimetic SO: inactive; PLCb3 inh: inactive; HGIII-sPLA2 inh: inactive; PLCg1 inh: inactive

Results for CC(=O)N1CCn2c3ccc(C)cc3c3cccc1c32 ?
HIF act: inactive; AHR activator: 71; CR mimetic SO: inactive; PLCb3 inh: inactive; HGIII-sPLA2 inh: inactive; PLCg1 inh: inactive

Results for CCC1CCc2sc(C(=O)O)cc2C1 (configuration not stated) ?
HIF act: 64.9; AHR activator: inactive; CR mimetic SO: inactive; PLCb3 inh: inactive; HGIII-sPLA2 inh: inactive; PLCg1 inh: inactive

What do the screens show for `O=C(NC(=S)Nc1ccccc1O)c1cccnc1`?
HIF act: inactive; AHR activator: 58; CR mimetic SO: inactive; PLCb3 inh: inactive; HGIII-sPLA2 inh: inactive; PLCg1 inh: inactive

What do the screens show for `Cc1ccc(NC(=O)CN(C)C(=O)CSc2nncn2C)cc1`?
HIF act: inactive; AHR activator: inactive; CR mimetic SO: inactive; PLCb3 inh: inactive; HGIII-sPLA2 inh: inactive; PLCg1 inh: inactive

How did COc1cc(OC)cc(-c2nnc(NC(=O)CCS(=O)(=O)c3ccc(C)cc3)o2)c1 do in these assays?
HIF act: inactive; AHR activator: 65; CR mimetic SO: inactive; PLCb3 inh: inactive; HGIII-sPLA2 inh: inactive; PLCg1 inh: inactive

What do the screens show for `O=C(CCCCCN1C(=O)[C@@H]2Cc3ccccc3CN2C1=O)Nc1ccccc1Cl`?
HIF act: inactive; AHR activator: inactive; CR mimetic SO: inactive; PLCb3 inh: inactive; HGIII-sPLA2 inh: inactive; PLCg1 inh: inactive

What do the screens show for `CC1(C)CC2CC(C)(CN2C(=O)COC(=O)c2ccccc2C(F)(F)F)C1` (configuration not stated)?
AHR activator: inactive; CR mimetic SO: inactive; PLCb3 inh: inactive; HGIII-sPLA2 inh: inactive; PLCg1 inh: 12
